Compound activity from PubChem.
HEK293 tox – cytotoxicity in counter-screen for GLP-1R inverse agonists; HEK293 cAMP-luciferase reporter cells, luminescence, 24 h; Potency, µM (doses to about 38.3 µM), without a hit: top-dose activity change, negative = inhibition, hits mostly inhibitors; 0.13% of 410,000 active;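 also: loss of luciferase light is scored as toxicity; potency is read from the fitted curve at half-maximal effect; % is scaled to controls: 0 for no effect and ±100 for the full control effect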
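To flag toxic compounds, the library was rerun on cells for 24 hr at 37 deg C and 5% CO2. Viability-linked luminescence was captured 12 min after adding luciferase detection reagent.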
p53 reactivation – re-activators of mutant p53; 0.063% of 320,000 active; AID 504706; H1299 p53-A138V BP100-luciferase reporter, luminescence, 24 h; Potency, µM (doses to about 92.2 µM), for inactives: top-dose activity change, positive = activation, actives largely listed as activators; also: potency is read from the fitted curve at half-maximal effect; % of control where 0% means no effect; nearly all actives have a fitted effect of over 45% in size
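p53-null H1299 cells stably carrying temperature-sensitive p53-A138V and a BP100-luciferase reporter were pinned with compounds (4-point, 1:5 series) and held 24 hrs at 37 deg C. Luminescence was read 10 min after detection reagent.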
GLP1R inv ag – GLP-1 receptor (human) inverse agonism | P43220 | HEK293 GLP-1R CRE-luciferase, luminescence, 24 h; GLP-1R form is constitutively active | Potency, µM (titrated, usually from 38.3 µM), without a hit: top-dose activity change, negative = inhibition, actives largely listed as inhibitors | 1.6% of 410,000 active; also: potency is read from the fitted curve at half-maximal effect; % is scaled to controls: 0 for no effect and ±100 for the full control effect; nearly all actives have a fitted effect of over 55% in size
Target sequence (P43220 whole entry, looked up): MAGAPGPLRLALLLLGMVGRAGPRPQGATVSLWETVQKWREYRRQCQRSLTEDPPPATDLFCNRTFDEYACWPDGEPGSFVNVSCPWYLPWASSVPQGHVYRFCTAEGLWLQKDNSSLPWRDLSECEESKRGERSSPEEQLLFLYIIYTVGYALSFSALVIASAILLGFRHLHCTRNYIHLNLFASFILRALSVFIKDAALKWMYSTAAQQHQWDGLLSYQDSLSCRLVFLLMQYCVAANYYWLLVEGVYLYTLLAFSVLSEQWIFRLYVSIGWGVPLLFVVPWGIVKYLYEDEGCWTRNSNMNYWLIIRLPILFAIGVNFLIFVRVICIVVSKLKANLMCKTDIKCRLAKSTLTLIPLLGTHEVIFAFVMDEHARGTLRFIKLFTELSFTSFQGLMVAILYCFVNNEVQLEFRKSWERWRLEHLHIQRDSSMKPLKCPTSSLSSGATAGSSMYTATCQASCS
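GLP-1R inverse agonism mode: basal reporter luminescence in engineered HEK293 cells measured after one day of compound exposure at 37 deg C, with a 12 min room-temperature detection step.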
ClpP mod – qHTS Assay for Activators of ClpP. purified B. subtilis ClpP, FRET peptide cleavage, 20 min. 1.9% of 340,000 active. AID 651965, 2013. Potency, µM (titrated, usually from 57.5 µM), for the others: at the top dose activity change, negative = active; active = well fitted falling curve with a large enough effect; inconclusive = small, poorly fitted or top-dose-only effect; inactive = no such curve, though single readings can be large or run the other way; also: potency is read from the fitted curve at half-maximal effect; the source files actives as falling curves though it sought activators and does not explain the sign; nearly all actives have a fitted effect of over 65% in size
Target sequence (P80244 whole entry, looked up): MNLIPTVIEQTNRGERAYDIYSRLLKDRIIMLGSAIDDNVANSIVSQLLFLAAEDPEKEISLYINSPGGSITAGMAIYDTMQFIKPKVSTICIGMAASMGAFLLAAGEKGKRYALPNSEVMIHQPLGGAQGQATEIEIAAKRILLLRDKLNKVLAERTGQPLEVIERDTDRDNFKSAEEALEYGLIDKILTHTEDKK
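Purified B. subtilis ClpP, 10 microg/mL final in Tris/HCl pH8 with KCl, BSA, glycerol and Tween-20, cleaved an Abz/nitrotyrosine-quenched decapeptide. Fluorescence (ex 320, em 430) was read at 0 and 20 min at room temperature. Delta was normalized to 5.8 microM ADEP and DMSO/no-enzyme controls.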
GLP1R ag – activates the human GLP-1 receptor; P43220; HEK293 GLP-1R CRE-luciferase, luminescence, 4-6 h; cells express a hypersensitive GLP-1R form; Potency, µM (highest dose often 45.6 µM), inactives show at the highest dose activation, most hits filed as activators; 0.007% of 380,000 active; AID 624172; also: potency is read from the fitted curve at half-maximal effect; % of control where 0% means no effect
LDHA block – LDHA (human) enzyme inhibition; activity change, % (values are at about 110 or 230 µM); P00338; purified LDHA, NADH/diaphorase-resazurin fluorescence; stronger effect = lower value; 0.15% of 480,000 active; in the data active = activity change below about -30%; inconclusive = mostly about -25% to -30%;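 also: plate controls were DMSO wells for no effect and wells without enzyme for full effect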
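Remaining NADH was detected by diaphorase (0.133 mg/mL) converting 37 µM resazurin to fluorescent resorufin, read at 0 and 20 minutes. The preceding 5-minute room-temperature reaction used 2 nM LDHA, 0.2 mM sodium pyruvate and 0.06 mM NADH at pH 7.4.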
An asterisk follows results filed as active. An excerpt weighted towards active compounds, which were near 2.9% of everything screened. Unless noted, calls follow the shape of the dose curve; as a rule, active = well fitted curve in the direction sought with a large enough effect; inconclusive = small, poorly fitted or top-dose-only effect, or another doubt; inactive = no such curve, though single readings can be large; an effect the other way counts as inactive or inconclusive.

What do the screens show for `CC(C)(C)NC(=O)C(c1ccc(C(F)(F)F)cc1)n1c(=O)c(-c2cc3ccccc3[nH]2)nc2ccccc21` (configuration not stated)?
HEK293 tox: inactive; GLP1R inv ag: 2.8µM*; ClpP mod: -5%; LDHA block: -2

Results for CC(Cl)C(=O)c1c(N)n(C)c(=O)n(C)c1=O (configuration not stated) ?
HEK293 tox: -11%; p53 reactivation: -5%; GLP1R inv ag: 0%; ClpP mod: -2%; GLP1R ag: 2%; LDHA block: -2

What do the screens show for `Cc1ccc2c(c1)c(N=NC(N)=S)c(O)n2Cc1ccccc1`?
HEK293 tox: inconclusive; p53 reactivation: 3%; GLP1R inv ag: -4%; ClpP mod: 25µM*; GLP1R ag: 8%; LDHA block: -3

How did CCOC(=O)C1=CN(Cc2cccc(F)c2)S(=O)(=O)NC1c1ccc(F)c(Cl)c1 (configuration not stated) do in these assays?
HEK293 tox: 0%; GLP1R inv ag: inconclusive; ClpP mod: -2%; GLP1R ag: -1%; LDHA block: 2

How did COc1ccc(-c2[nH]c(-c3ccc(C)cc3)nc2SCC(=O)NC2CCCC2)cc1 do in these assays?
HEK293 tox: inconclusive; p53 reactivation: -7%; GLP1R inv ag: 10µM*; ClpP mod: 4%; GLP1R ag: -3%; LDHA block: -5

What do the screens show for `N#Cc1c(-c2ccccc2)cc(-c2ccccc2)nc1SCC(=O)NCC(=O)O`?
HEK293 tox: 6%; p53 reactivation: -2%; GLP1R inv ag: 101%; GLP1R ag: 12%; LDHA block: -102*

How did Fc1ccc(CNc2ccc(N3CCN(Cc4ccccc4)CC3)cc2)cc1 do in these assays?
HEK293 tox: -15%; p53 reactivation: 0%; GLP1R inv ag: 4.5µM*; GLP1R ag: -2%; LDHA block: 3

Results for CCC1(C)CC(=O)N(c2ccc(C(=O)O)c(O)c2)C1=O (configuration not stated) ?
HEK293 tox: 13%; p53 reactivation: 5%; GLP1R inv ag: 10%; ClpP mod: 25µM*; GLP1R ag: -22%; LDHA block: 0

Results for O=C(CSC1=Nc2ccccc2C2=NC(c3ccccc3)C(=O)N12)Nc1ccc(F)cc1F (configuration not stated) ?
LDHA block: 2

How did COCCOC(=O)C1=C(C)NC2=C(C(=O)CC(C)(C)C2)C1c1cccnc1 (configuration not stated) do in these assays?
HEK293 tox: 117%; p53 reactivation: -4%; GLP1R inv ag: 2%; ClpP mod: 28µM*; GLP1R ag: -2%; LDHA block: 1

How did CCN1C(=O)C(CC(=O)Nc2ccc(OC)cc2)N(CCc2ccc(F)cc2)C1=S (configuration not stated) do in these assays?
HEK293 tox: -14%; p53 reactivation: 7%; GLP1R inv ag: inconclusive; ClpP mod: 11µM*; GLP1R ag: 5%; LDHA block: 0

What do the screens show for `Cc1ccc(C(=O)NCCc2cccs2)cc1`?
HEK293 tox: 3%; p53 reactivation: -11%; GLP1R inv ag: 5µM*; ClpP mod: -1%; GLP1R ag: -3%; LDHA block: -2

Results for CCc1nnc(NS(=O)(=O)c2ccc(NC(=O)/C=C/c3ccccc3Cl)cc2)s1 ?
HEK293 tox: -20%; p53 reactivation: -2%; GLP1R inv ag: -16%; GLP1R ag: 1%; LDHA block: -12

How did Cc1nn(S(=O)(=O)c2ccc(C(C)(C)C)cc2)c(C)c1S(=O)(=O)N1CCOCC1 do in these assays?
HEK293 tox: 2%; p53 reactivation: -1%; GLP1R inv ag: 9%; ClpP mod: 2%; GLP1R ag: 0%; LDHA block: -1

What do the screens show for `CC1Cc2ccccc2N1S(=O)(=O)c1cccc2nsnc12` (configuration not stated)?
HEK293 tox: -22%; p53 reactivation: -8%; GLP1R inv ag: 0%; ClpP mod: 1%; GLP1R ag: 10%; LDHA block: -2

How did CCOC(=O)N1CCN(c2nc3ccccc3nc2C(C#N)S(=O)(=O)c2ccc(C)cc2)CC1 (configuration not stated) do in these assays?
HEK293 tox: 41%; p53 reactivation: 14%; GLP1R inv ag: 0%; ClpP mod: 32µM*; GLP1R ag: -3%; LDHA block: 5

How did CN1CCN(C(=O)CCCN2C(=O)/C(=C/c3ccc(Cl)cc3)SC2=S)CC1 do in these assays?
HEK293 tox: inconclusive; p53 reactivation: inconclusive; GLP1R inv ag: 10µM*; ClpP mod: 1%; GLP1R ag: -2%; LDHA block: 1

How did CCOC(=O)c1sc2nc(CC(=O)OC)nc(N3CCN(c4ccc(OC)cc4)CC3)c2c1C do in these assays?
HEK293 tox: -7%; p53 reactivation: -3%; GLP1R inv ag: 4µM*; ClpP mod: 3%; GLP1R ag: 20%; LDHA block: 6

How did Nc1cc2c3c(cccc3c1)C(=O)N(CCN1CCCC1)C2=O do in these assays?
HEK293 tox: 0%; p53 reactivation: 0%; GLP1R inv ag: inconclusive; GLP1R ag: -8%; LDHA block: 5

What do the screens show for `Cc1cc(OCC(=O)N(C)Cc2ccccc2)ccc1Cl`?
HEK293 tox: 9%; p53 reactivation: inconclusive; GLP1R inv ag: inconclusive; ClpP mod: 2%; GLP1R ag: 3%; LDHA block: -3

What do the screens show for `Cc1nn(-c2ccccc2)c2c1C(=O)N(Cc1ccccc1)C(=O)C(C)(C)C2`?
HEK293 tox: -7%; p53 reactivation: -5%; GLP1R inv ag: inconclusive; ClpP mod: -3%; GLP1R ag: -12%; LDHA block: 4

What do the screens show for `CCOc1cccc2sc(N(CCN(CC)CC)C(=O)c3cccc(N4C(=O)CCC4=O)c3)nc12`?
HEK293 tox: -7%; p53 reactivation: -3%; GLP1R inv ag: inconclusive; ClpP mod: 3%; GLP1R ag: -9%; LDHA block: -4

Results for O=C(c1cccnc1)N1N=C(c2cccs2)CC1c1ccc(F)cc1 (configuration not stated) ?
HEK293 tox: -9%; p53 reactivation: -2%; GLP1R inv ag: inconclusive; GLP1R ag: 7%; LDHA block: -11

Results for Cc1cccc(N2CCN(C(=O)C3CCCN(S(=O)(=O)c4c(C)noc4C)C3)CC2)c1C (configuration not stated) ?
HEK293 tox: -9%; GLP1R inv ag: 7.9µM*; ClpP mod: 2%; GLP1R ag: -4%; LDHA block: -1
